Screening data (PubChem BioAssay)
Most compounds without a hit are left out; they make up all but 10% or so of the library.
Pf growth 48h – P. falciparum growth inhibition at 48 hours (one generation) | P. falciparum luciferase growth in erythrocytes, 48 h | Potency, µM (series often up to 28.7 µM), hits mostly inhibitors | hit rate 5.9% among 310,000
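Here the parasites carry a stable luciferase gene and grow inside erythrocytes in Albumax-based RPMI medium with compound for one erythrocytic cycle. Activity is scored as loss of luminescent signal.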
NS1 function inh – influenza NS1 inhibition; Potency, µM (doses to about 46.1 µM); hit rate 0.4% among 270,000; calls by dose curve; note: actives are rising curves; nearly all actives have a fitted effect of over 50% in size
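S. cerevisiae expressing influenza A NS1, grown in glucose, washed, then diluted 1:100 into pH 6.0 -URA galactose medium with 23 nl compound. Growth recovery read as OD600; NS1-free strain serves as control.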
SARS PLpro yeast – inhibitors of SARS-CoV papain-like protease in yeast. S. cerevisiae expressing SARS-CoV PLpro, growth rescue. Potency, µM (titrated, usually from 32.9 µM), most hits filed as activators. hit rate 0.19% among 330,000. AID 485353; calls by dose curve; note: nearly all actives have a fitted effect of over 55% in size
Pf growth 96h – inhibits malaria parasite growth, 96 h | hit rate 6.9% among 320,000 | P. falciparum luciferase reporter growth, 96 h | AID 504834 | Potency, µM (titrated, usually from 28.7 µM), hits mostly inhibitors
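Two-generation exposure (96 h) targets delayed-death phenotype. Reporter parasites carrying integrated firefly luciferase, in red cells at 2% hematocrit and 0.05% parasitemia final, kept at 37 C, 5% CO2; luminescence loss indicates inhibition.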
Numbers stand for hits; [ ] = dose if it differs, or a comment. Unless noted, calls come from the whole dose curve; as a rule, active = well fitted inhibition curve with a large enough effect; inconclusive = small, poorly fitted or top-dose-only effect, or another doubt; inactive = no such curve, though single readings can be large or run the other way.

Results for COc1ccccc1N1CCN(C2CC(=O)N(c3cccc(Br)c3)C2=O)CC1 (configuration not stated) ?
Pf growth 48h: inactive; NS1 function inh: inactive; SARS PLpro yeast: inactive; Pf growth 96h: inactive

Results for O=C1CC(c2ccsc2)Sc2ccccc2N1 (configuration not stated) ?
Pf growth 48h: inactive; NS1 function inh: inactive; SARS PLpro yeast: inactive; Pf growth 96h: inactive

What do the screens show for `O=C(Nc1ccc(F)cc1F)c1cc2nc3c(c(C(F)(F)F)n2n1)CCCC3`?
Pf growth 48h: inactive; NS1 function inh: inactive; SARS PLpro yeast: inactive; Pf growth 96h: 10µM

Results for Cc1ccc(N(C)S(=O)(=O)c2ccc3[nH]cc(C(=O)NCCCN4CCOCC4)c(=O)c3c2)cc1C ?
Pf growth 48h: 2.3µM; NS1 function inh: inactive; SARS PLpro yeast: inactive; Pf growth 96h: inconclusive

What do the screens show for `Cc1ccc(NC(=O)c2cc(=O)c3ccccc3o2)c(C)c1`?
Pf growth 48h: inactive; NS1 function inh: inactive; SARS PLpro yeast: inactive; Pf growth 96h: inactive

How did COc1cc(OC)c(OC)cc1CCC(C)NC(=O)Cc1ccccc1 (configuration not stated) do in these assays?
Pf growth 48h: inactive[0.00184 µM]; NS1 function inh: inactive; SARS PLpro yeast: inactive; Pf growth 96h: inactive

Results for COc1ccc(C2=NN(C(=O)c3ccccc3)C(c3ccc(OC)c(OC)c3)C2)cc1OC (configuration not stated) ?
Pf growth 48h: inconclusive; NS1 function inh: inactive; SARS PLpro yeast: inactive; Pf growth 96h: inconclusive

What do the screens show for `O=C(NC1CCN(S(=O)(=O)c2ccccc2)CC1)C1CCCCC1`?
Pf growth 48h: inactive; NS1 function inh: inactive; SARS PLpro yeast: inactive; Pf growth 96h: inactive

Results for COc1cccc(CC2(CO)CCCN(Cc3ccc(C)s3)C2)c1 (configuration not stated) ?
Pf growth 48h: inconclusive; NS1 function inh: inactive; SARS PLpro yeast: inactive; Pf growth 96h: inconclusive

Results for CCOC(=O)CN1N=C(c2ccc(Cl)cc2)CCC1=O ?
Pf growth 48h: inactive; NS1 function inh: inactive; SARS PLpro yeast: inactive; Pf growth 96h: 13.1µM

How did Cc1ccc(-n2nnnc2Sc2nc([N+](=O)[O-])nn2C)cc1C do in these assays?
Pf growth 48h: 3.29µM; NS1 function inh: inactive; SARS PLpro yeast: inactive; Pf growth 96h: inconclusive

How did O=C(c1ccc(COc2ccccc2)o1)N1CCN(S(=O)(=O)c2ccccc2Cl)CC1 do in these assays?
Pf growth 48h: 13µM; SARS PLpro yeast: inactive; Pf growth 96h: inconclusive

Results for CCOC(=O)c1c(C)[nH]c(-c2csc(N)n2)c1C ?
Pf growth 48h: 2.94µM; SARS PLpro yeast: inactive; Pf growth 96h: inconclusive

Results for Oc1c(N=NC(=S)Nc2ccccc2F)c2ccccc2n1Cc1ccccc1F ?
Pf growth 48h: inconclusive; SARS PLpro yeast: inactive; Pf growth 96h: inactive

How did C=CCOc1cccc(/C=N/NC(=O)C(OC)c2ccccc2)c1 (configuration not stated) do in these assays?
Pf growth 48h: inactive; NS1 function inh: inactive; SARS PLpro yeast: inactive; Pf growth 96h: 13µM

What do the screens show for `COc1ccc(S(=O)(=O)N2CCN(CC(=O)c3ccc(O)c(O)c3)CC2)cc1`?
Pf growth 48h: inactive; NS1 function inh: inactive; SARS PLpro yeast: inactive; Pf growth 96h: 15µM

What do the screens show for `ClCCN1CCN(c2ccnc3cc(Cl)ccc23)CC1`?
Pf growth 48h: 0.828µM; NS1 function inh: inconclusive; SARS PLpro yeast: inactive; Pf growth 96h: 0.828µM

What do the screens show for `COc1cc(OC)cc(-c2nnc(SCC(=O)N3CCCCC3)o2)c1`?
Pf growth 48h: inactive; NS1 function inh: inactive; SARS PLpro yeast: inactive; Pf growth 96h: inactive

Results for C=CC[C@H]1CC(Cc2ccccc2)=C[C@H](CC=C)N1 ?
Pf growth 48h: 0.233µM; NS1 function inh: inactive; SARS PLpro yeast: inactive; Pf growth 96h: 0.0738µM

How did Fc1ccc(-c2cc3nc(-c4ccccc4)cc(N4CCN(CCN5CCOCC5)CC4)n3n2)cc1 do in these assays?
Pf growth 48h: 1.04µM; NS1 function inh: inactive; SARS PLpro yeast: inactive; Pf growth 96h: inactive

What do the screens show for `C=CCC(=O)NC1CC(C)(C)Cc2c1cnn2-c1ccc(C)cc1` (configuration not stated)?
Pf growth 48h: inactive; NS1 function inh: inactive; SARS PLpro yeast: inactive; Pf growth 96h: inconclusive

Results for CCCCOc1ccccc1C1C(C(=O)OC)=C(C)N(C)C(C)=C1C(=O)OC ?
Pf growth 48h: 13.1µM; NS1 function inh: inactive; SARS PLpro yeast: inactive; Pf growth 96h: inactive

How did CCOC(=O)c1c(N)sc(-c2ccccc2)c1C do in these assays?
Pf growth 48h: inactive; NS1 function inh: inactive; SARS PLpro yeast: inactive; Pf growth 96h: inactive

How did Cc1ccc(/C=N/NC(=O)c2nnn(-c3nonc3N)c2CSc2ccc(Cl)cc2)o1 do in these assays?
Pf growth 48h: inactive; NS1 function inh: inactive; SARS PLpro yeast: inactive; Pf growth 96h: inactive

How did COc1ccc(CN2CCNC(=O)C2CC(=O)NC2CCCCCCC2)cc1OC (configuration not stated) do in these assays?
Pf growth 48h: 12µM; NS1 function inh: inactive; SARS PLpro yeast: inactive; Pf growth 96h: inactive

Results for COc1ccc(NC(=O)CCCN2C(=O)C3CC=CCC3C2=O)cc1 (configuration not stated) ?
Pf growth 48h: inactive; NS1 function inh: inactive; SARS PLpro yeast: inactive; Pf growth 96h: 10.4µM

Results for COc1cccc(NC(=O)CN(C)C(C)C(=O)Nc2ccc(S(=O)(=O)N3CCCC3)cc2)c1 (configuration not stated) ?
Pf growth 48h: 9.3µM; NS1 function inh: inactive; SARS PLpro yeast: inactive; Pf growth 96h: 4.7µM

Results for O=C(NCCCN1CCCC1=O)c1c(O)nc2ccccn2c1=O ?
Pf growth 48h: inactive; NS1 function inh: inactive; SARS PLpro yeast: inactive; Pf growth 96h: inactive

Results for NS(=O)(=O)c1ccc(CCNC(=O)c2ccc(C#CC3(O)CCCCC3)cc2)cc1 ?
Pf growth 48h: inactive; SARS PLpro yeast: inactive; Pf growth 96h: inactive

How did COc1ccc(C(=O)CSc2ccccc2C(=O)O)cc1 do in these assays?
Pf growth 48h: inactive; SARS PLpro yeast: inactive; Pf growth 96h: inactive

Results for O=C(NCc1cccc(F)c1F)C1CCC(=O)N(C2CCCCCC2)C1 (configuration not stated) ?
Pf growth 48h: inactive; NS1 function inh: inactive; SARS PLpro yeast: inactive; Pf growth 96h: inactive

How did CCc1ccc(-c2nc(CN3CCC(C(=O)NCc4ccc(F)cc4)CC3)c(C)o2)cc1 do in these assays?
Pf growth 48h: 13µM; NS1 function inh: inactive; SARS PLpro yeast: inactive; Pf growth 96h: inconclusive

What do the screens show for `CC(NC(=O)c1cc2ccccc2o1)c1cccs1` (configuration not stated)?
NS1 function inh: inactive; SARS PLpro yeast: inactive; Pf growth 96h: 8.28µM

Results for CCN(Cc1cc2cc(OC)ccc2[nH]c1=O)C(=O)c1ccncc1 ?
Pf growth 48h: inactive; NS1 function inh: inactive; SARS PLpro yeast: inactive; Pf growth 96h: 9.3µM

What do the screens show for `COc1ccc(NC2CCCN(C(=O)c3cc(C)nc4cc(F)ccc34)C2)cc1` (configuration not stated)?
Pf growth 48h: inactive; NS1 function inh: inactive; SARS PLpro yeast: inactive; Pf growth 96h: inactive

Results for O=C(CSc1nc2ccccc2o1)Nc1cc(C(F)(F)F)ccc1N1CCOCC1 ?
Pf growth 48h: 12µM; NS1 function inh: inactive; SARS PLpro yeast: inactive

How did O=C(COC(=O)c1ccc(Br)c(S(=O)(=O)N2CCOCC2)c1)NC1CC1 do in these assays?
SARS PLpro yeast: inactive
